{"source": "PubChem BioAssay (NCATS)", "note": "Inconclusive results are not listed. Active and inactive are the calls of the source. Calls come from the whole dose curve; as a rule, active = well fitted inhibition curve with a large enough effect; inconclusive = small, poorly fitted or top-dose-only effect; inactive = flat fitted curve, though single readings scatter. Potency is the fitted concentration of half-maximal effect.", "data": [{"tested_on": "PAD", "assay": "qHTS profiling for inhibitors of Plasmodium falciparum proliferation (AID 504749); note: nearly all actives have a fitted effect of over 60% in size;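 for activity, negative = inhibition: 0% = DMSO vehicle and full inhibition = artemisinin control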", "details": "P. falciparum in erythrocytes, SYBR Green DNA, 72 h; series mostly up to 28.7 µM; activity, negative = inhibition: at the top concentration", "in_short": "(§1)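 P. falciparum-infected erythrocytes (0.3% parasitemia, 2.5% hematocrit final) were exposed to compounds for 72 h at 37 C in 5% CO2, then lysed with SYBR Green buffer overnight at room temperature; parasite DNA fluorescence was normalized to artemisinin and DMSO controls.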", "values": [{"smiles": "Cn1nnc2c(C(N)=O)ncn2c1=O", "activity, negative = inhibition": "-6.24% (inactive)"}, {"smiles": "N[C@@H](C(=O)N[C@@H]1C(=O)N2C(C(=O)O)=C(Cl)CS[C@H]12)c1ccccc1", "activity, negative = inhibition": "8.44% (inactive)"}, {"smiles": "O=P(O)(O)C(O)(Cc1cccnc1)P(=O)(O)O", "activity, negative = inhibition": "1.23% (inactive)"}, {"smiles": "NCCCC(O)(P(=O)(O)O)P(=O)(O)O", "activity, negative = inhibition": "11.2% (inactive)"}, {"smiles": "CC(C)(C#N)c1cc(Cn2cncn2)cc(C(C)(C)C#N)c1", "activity, negative = inhibition": "15.5% (inactive)"}, {"smiles": "Cc1ccnc2c1NC(=O)c1cccnc1N2C1CC1", "activity, negative = inhibition": "-22.7% (inactive)"}, {"smiles": "O=C(O)c1cc(=O)[nH]c(=O)[nH]1", "activity, negative = inhibition": "18.1% (inactive)"}, {"smiles": "Cc1ncc([N+](=O)[O-])n1CCO", "activity, negative = inhibition": "20.5% (inactive)"}, {"smiles": "CCN(C)C(=O)Oc1cccc([C@H](C)N(C)C)c1", "activity, negative = inhibition": "6.71% (inactive)"}, {"smiles": "COc1cc(NCc2ccc3nc(N)nc(N)c3c2C)cc(OC)c1OC", "Potency": "0.316 µM (active)"}, {"smiles": "COc1cc([C@@H]2c3cc4c(cc3[C@H](O)[C@H]3COC(=O)[C@H]23)OCO4)cc(OC)c1OC", "Potency": "3.55 µM (active)"}, {"smiles": "C1CCC(C(CC2CCCCN2)C2CCCCC2)CC1", "note": "(configuration not stated)", "Potency": "6.31 µM (active)"}, {"smiles": "COc1ccc2cc3[n+](cc2c1OC)CCc1cc2c(cc1-3)OCO2", "Potency": "1 µM (active)"}, {"smiles": "CCn1cc(C(=O)O)c(=O)c2cc(F)c(N3CCNCC3)nc21", "activity, negative = inhibition": "-26.9% [at 12.8 µM] (inactive)"}, {"smiles": "CCOCC(O)COc1ccc(NC(=O)CC[S+](C)C)cc1", "note": "(configuration not stated)", "activity, negative = inhibition": "7.16% (inactive)"}, {"smiles": "COC(=O)Nc1nc2ccc(Sc3ccccc3)cc2[nH]1", "activity, negative = inhibition": "11.2% [at 12.8 µM] (inactive)"}, {"smiles": "CC(C)Cn1cnc2c(N)nc3ccccc3c21", "activity, negative = inhibition": "-3.52% (inactive)"}, {"smiles": "O=S(=O)(O)CCS", "activity, negative = inhibition": "11% (inactive)"}, {"smiles": "CN(C)c1ccc(C(=C2C=CC(=[N+](C)C)C=C2)c2ccc(N(C)C)cc2)cc1", "Potency": "0.355 µM (active)"}, {"smiles": "CN1CCN(c2c(F)cc3c(=O)c(C(=O)O)cn(CCF)c3c2F)CC1", "activity, negative = inhibition": "8.36% (inactive)"}, {"smiles": "NC(=O)N1c2ccccc2CC(=O)c2ccccc21", "activity, negative = inhibition": "2.78% (inactive)"}, {"smiles": "Nc1nc(N)nc(-c2cc(Cl)ccc2Cl)n1", "activity, negative = inhibition": "10.8% (inactive)"}, {"smiles": "CCCN[C@H]1CCc2nc(N)sc2C1", "activity, negative = inhibition": "-24.4% (inactive)"}, {"smiles": "CN(CCOc1ccc(CC2SC(=O)NC2=O)cc1)c1ccccn1", "note": "(configuration not stated)", "activity, negative = inhibition": "8.96% (inactive)"}, {"smiles": "CCCc1cc(C(N)=S)ccn1", "activity, negative = inhibition": "9.81% (inactive)"}, {"smiles": "C[C@]12C=CC(=O)C=C1CC[C@@H]1[C@@H]2C(=O)C[C@@]2(C)[C@H]1CC[C@]2(O)C(=O)CO", "activity, negative = inhibition": "5.12% (inactive)"}, {"smiles": "Nc1[nH]c(=O)ncc1F", "activity, negative = inhibition": "9.16% [at 12.8 µM] (inactive)"}, {"smiles": "CC(C)(Sc1cc(C(C)(C)C)c(O)c(C(C)(C)C)c1)Sc1cc(C(C)(C)C)c(O)c(C(C)(C)C)c1", "activity, negative = inhibition": "2.17% [at 12.8 µM] (inactive)"}, {"smiles": "N=C(N)c1ccc(OCCCCCOc2ccc(C(=N)N)cc2)cc1", "Potency": "1.41 µM (active)"}]}, {"tested_on": "PC15", "assay": "qHTS profiling for inhibitors of Plasmodium falciparum proliferation (AID 504749)", "details": "P. falciparum in erythrocytes, SYBR Green DNA, 72 h; series mostly up to 28.7 µM; activity, negative = inhibition: at the top concentration", "in_short": "as §1", "values": [{"smiles": "Cn1nnc2c(C(N)=O)ncn2c1=O", "activity, negative = inhibition": "0.481% (inactive)"}, {"smiles": "N[C@@H](C(=O)N[C@@H]1C(=O)N2C(C(=O)O)=C(Cl)CS[C@H]12)c1ccccc1", "activity, negative = inhibition": "8.9% (inactive)"}, {"smiles": "O=P(O)(O)C(O)(Cc1cccnc1)P(=O)(O)O", "activity, negative = inhibition": "3.62% (inactive)"}, {"smiles": "NCCCC(O)(P(=O)(O)O)P(=O)(O)O", "activity, negative = inhibition": "3.48% (inactive)"}, {"smiles": "CC(C)(C#N)c1cc(Cn2cncn2)cc(C(C)(C)C#N)c1", "activity, negative = inhibition": "9.8% (inactive)"}, {"smiles": "Cc1ccnc2c1NC(=O)c1cccnc1N2C1CC1", "activity, negative = inhibition": "1.07% (inactive)"}, {"smiles": "O=C(O)c1cc(=O)[nH]c(=O)[nH]1", "activity, negative = inhibition": "12.3% (inactive)"}, {"smiles": "Cc1ncc([N+](=O)[O-])n1CCO", "activity, negative = inhibition": "6.91% (inactive)"}, {"smiles": "CCN(C)C(=O)Oc1cccc([C@H](C)N(C)C)c1", "activity, negative = inhibition": "0.818% (inactive)"}, {"smiles": "COc1cc(NCc2ccc3nc(N)nc(N)c3c2C)cc(OC)c1OC", "Potency": "0.316 µM (active)"}, {"smiles": "COc1cc([C@@H]2c3cc4c(cc3[C@H](O)[C@H]3COC(=O)[C@H]23)OCO4)cc(OC)c1OC", "Potency": "1.78 µM (active)"}, {"smiles": "C1CCC(C(CC2CCCCN2)C2CCCCC2)CC1", "note": "(configuration not stated)", "Potency": "5.01 µM (active)"}, {"smiles": "COc1ccc2cc3[n+](cc2c1OC)CCc1cc2c(cc1-3)OCO2", "Potency": "2.24 µM (active)"}, {"smiles": "CCn1cc(C(=O)O)c(=O)c2cc(F)c(N3CCNCC3)nc21", "activity, negative = inhibition": "1.35% [at 12.8 µM] (inactive)"}, {"smiles": "CCOCC(O)COc1ccc(NC(=O)CC[S+](C)C)cc1", "note": "(configuration not stated)", "activity, negative = inhibition": "9.36% (inactive)"}, {"smiles": "COC(=O)Nc1nc2ccc(Sc3ccccc3)cc2[nH]1", "activity, negative = inhibition": "-0.3% [at 12.8 µM] (inactive)"}, {"smiles": "CC(C)Cn1cnc2c(N)nc3ccccc3c21", "activity, negative = inhibition": "-12% (inactive)"}, {"smiles": "O=S(=O)(O)CCS", "activity, negative = inhibition": "9.28% (inactive)"}, {"smiles": "CN(C)c1ccc(C(=C2C=CC(=[N+](C)C)C=C2)c2ccc(N(C)C)cc2)cc1", "Potency": "0.708 µM (active)"}, {"smiles": "CN1CCN(c2c(F)cc3c(=O)c(C(=O)O)cn(CCF)c3c2F)CC1", "activity, negative = inhibition": "0.771% (inactive)"}, {"smiles": "NC(=O)N1c2ccccc2CC(=O)c2ccccc21", "activity, negative = inhibition": "4.9% (inactive)"}, {"smiles": "Nc1nc(N)nc(-c2cc(Cl)ccc2Cl)n1", "activity, negative = inhibition": "2.39% (inactive)"}, {"smiles": "CCCN[C@H]1CCc2nc(N)sc2C1", "activity, negative = inhibition": "-0.625% (inactive)"}, {"smiles": "CN(CCOc1ccc(CC2SC(=O)NC2=O)cc1)c1ccccn1", "note": "(configuration not stated)", "activity, negative = inhibition": "5.65% (inactive)"}, {"smiles": "CCCc1cc(C(N)=S)ccn1", "activity, negative = inhibition": "1.34% (inactive)"}, {"smiles": "C[C@]12C=CC(=O)C=C1CC[C@@H]1[C@@H]2C(=O)C[C@@]2(C)[C@H]1CC[C@]2(O)C(=O)CO", "activity, negative = inhibition": "2.87% (inactive)"}, {"smiles": "Nc1[nH]c(=O)ncc1F", "activity, negative = inhibition": "1.76% [at 12.8 µM] (inactive)"}, {"smiles": "CC(C)(Sc1cc(C(C)(C)C)c(O)c(C(C)(C)C)c1)Sc1cc(C(C)(C)C)c(O)c(C(C)(C)C)c1", "activity, negative = inhibition": "8.18% [at 12.8 µM] (inactive)"}, {"smiles": "N=C(N)c1ccc(OCCCCCOc2ccc(C(=N)N)cc2)cc1", "Potency": "0.355 µM (active)"}]}, {"tested_on": "PC26", "assay": "qHTS profiling for inhibitors of Plasmodium falciparum proliferation (AID 504749)", "details": "P. falciparum in erythrocytes, SYBR Green DNA, 72 h; series mostly up to 28.7 µM; activity, negative = inhibition: at the top concentration", "in_short": "as §1", "values": [{"smiles": "Cn1nnc2c(C(N)=O)ncn2c1=O", "activity, negative = inhibition": "0.0834% (inactive)"}, {"smiles": "N[C@@H](C(=O)N[C@@H]1C(=O)N2C(C(=O)O)=C(Cl)CS[C@H]12)c1ccccc1", "activity, negative = inhibition": "-3.98% (inactive)"}, {"smiles": "O=P(O)(O)C(O)(Cc1cccnc1)P(=O)(O)O", "activity, negative = inhibition": "2.11% (inactive)"}, {"smiles": "NCCCC(O)(P(=O)(O)O)P(=O)(O)O", "activity, negative = inhibition": "0.931% (inactive)"}, {"smiles": "CC(C)(C#N)c1cc(Cn2cncn2)cc(C(C)(C)C#N)c1", "activity, negative = inhibition": "0.351% (inactive)"}, {"smiles": "Cc1ccnc2c1NC(=O)c1cccnc1N2C1CC1", "activity, negative = inhibition": "-15.5% (inactive)"}, {"smiles": "O=C(O)c1cc(=O)[nH]c(=O)[nH]1", "activity, negative = inhibition": "-0.506% (inactive)"}, {"smiles": "Cc1ncc([N+](=O)[O-])n1CCO", "activity, negative = inhibition": "-12.9% (inactive)"}, {"smiles": "CCN(C)C(=O)Oc1cccc([C@H](C)N(C)C)c1", "activity, negative = inhibition": "-2.68% (inactive)"}, {"smiles": "COc1cc(NCc2ccc3nc(N)nc(N)c3c2C)cc(OC)c1OC", "Potency": "0.675 µM (active)"}, {"smiles": "COc1cc([C@@H]2c3cc4c(cc3[C@H](O)[C@H]3COC(=O)[C@H]23)OCO4)cc(OC)c1OC", "Potency": "8.49 µM (active)"}, {"smiles": "C1CCC(C(CC2CCCCN2)C2CCCCC2)CC1", "note": "(configuration not stated)", "Potency": "7.57 µM (active)"}, {"smiles": "COc1ccc2cc3[n+](cc2c1OC)CCc1cc2c(cc1-3)OCO2", "Potency": "1.9 µM (active)"}, {"smiles": "CCn1cc(C(=O)O)c(=O)c2cc(F)c(N3CCNCC3)nc21", "activity, negative = inhibition": "-31.2% [at 12.8 µM] (inactive)"}, {"smiles": "CCOCC(O)COc1ccc(NC(=O)CC[S+](C)C)cc1", "note": "(configuration not stated)", "activity, negative = inhibition": "-1.07% (inactive)"}, {"smiles": "COC(=O)Nc1nc2ccc(Sc3ccccc3)cc2[nH]1", "activity, negative = inhibition": "-0.987% [at 12.8 µM] (inactive)"}, {"smiles": "CC(C)Cn1cnc2c(N)nc3ccccc3c21", "activity, negative = inhibition": "-0.815% (inactive)"}, {"smiles": "O=S(=O)(O)CCS", "activity, negative = inhibition": "-1.34% (inactive)"}, {"smiles": "CN(C)c1ccc(C(=C2C=CC(=[N+](C)C)C=C2)c2ccc(N(C)C)cc2)cc1", "Potency": "0.849 µM (active)"}, {"smiles": "CN1CCN(c2c(F)cc3c(=O)c(C(=O)O)cn(CCF)c3c2F)CC1", "activity, negative = inhibition": "3.4% (inactive)"}, {"smiles": "NC(=O)N1c2ccccc2CC(=O)c2ccccc21", "activity, negative = inhibition": "-23.5% (inactive)"}, {"smiles": "Nc1nc(N)nc(-c2cc(Cl)ccc2Cl)n1", "activity, negative = inhibition": "-13% (inactive)"}, {"smiles": "CCCN[C@H]1CCc2nc(N)sc2C1", "activity, negative = inhibition": "1.6% (inactive)"}, {"smiles": "CN(CCOc1ccc(CC2SC(=O)NC2=O)cc1)c1ccccn1", "note": "(configuration not stated)", "activity, negative = inhibition": "-0.97% (inactive)"}, {"smiles": "CCCc1cc(C(N)=S)ccn1", "activity, negative = inhibition": "1.57% (inactive)"}, {"smiles": "C[C@]12C=CC(=O)C=C1CC[C@@H]1[C@@H]2C(=O)C[C@@]2(C)[C@H]1CC[C@]2(O)C(=O)CO", "activity, negative = inhibition": "4.61% (inactive)"}, {"smiles": "Nc1[nH]c(=O)ncc1F", "activity, negative = inhibition": "-8.37% [at 12.8 µM] (inactive)"}, {"smiles": "CC(C)(Sc1cc(C(C)(C)C)c(O)c(C(C)(C)C)c1)Sc1cc(C(C)(C)C)c(O)c(C(C)(C)C)c1", "activity, negative = inhibition": "-1.77% [at 12.8 µM] (inactive)"}, {"smiles": "N=C(N)c1ccc(OCCCCCOc2ccc(C(=N)N)cc2)cc1", "Potency": "0.953 µM (active)"}]}]}
